Results from the supplement of paper PMC4466140.

B1: unnamed (peptide)
chain: TKRKRPARLIFYDSK

target: AgAbp1; assay: SPOT peptide array binding signal intensity (averaged, normalized) (arbitrary units (background-subtracted, floor 0; scale differs between SH3 domains)); higher = stronger binding of the SH3 domain to the peptide
Outline: (§1)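 Cellulose membranes carried synthetic 15-mer peptides with cysteines swapped for serines. These were incubated overnight at 4°C with 10 μg/ml of GST-fused SH3 domains from four yeast species in TBS-based blocking buffer. Binding signal, detected with anti-GST antibody and quantified in Genespotter, is the normalized, background-subtracted spot intensity averaged over replicates, in arbitrary units specific to each domain.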

Binder	SPOT peptide array binding signal intensity
B1	113

target: AgBbc1; assay: as above
Outline: as §1

Binder	SPOT peptide array binding signal intensity
B1	40.2

target: AgBem1-D1; assay: as above
Outline: as §1

Binder	SPOT peptide array binding signal intensity
B1	82

target: AgBzz1-D1; assay: as above
Outline: as §1

Binder	SPOT peptide array binding signal intensity
B1	26

target: AgBzz1-D2; assay: as above
Outline: as §1

Binder	SPOT peptide array binding signal intensity
B1	20

target: AgCyk3; assay: as above
Outline: as §1

Binder	SPOT peptide array binding signal intensity
B1	13.5

target: AgFus1; assay: as above
Outline: as §1

Binder	SPOT peptide array binding signal intensity
B1	436

target: AgHof1; assay: as above
Outline: as §1

Binder	SPOT peptide array binding signal intensity
B1	20.5

target: AgHse1; assay: as above
Outline: as §1

Binder	SPOT peptide array binding signal intensity
B1	696

target: AgLsb1; assay: as above
Outline: as §1

Binder	SPOT peptide array binding signal intensity
B1	3.5

target: AgLsb4; assay: as above
Outline: as §1

Binder	SPOT peptide array binding signal intensity
B1	122

target: AgMyo5; assay: as above
Outline: as §1

Binder	SPOT peptide array binding signal intensity
B1	≤ 0

target: AgNbp2; assay: as above
Outline: as §1

Binder	SPOT peptide array binding signal intensity
B1	236

target: AgRvs167; assay: as above
Outline: as §1

Binder	SPOT peptide array binding signal intensity
B1	3.67

target: AgSho1; assay: as above
Outline: as §1

Binder	SPOT peptide array binding signal intensity
B1	94.5

target: AgSla1-D1-D2; assay: as above
Outline: as §1

Binder	SPOT peptide array binding signal intensity
B1	1050

target: AgSla1-D3; assay: as above
Outline: as §1

Binder	SPOT peptide array binding signal intensity
B1	1.25

target: CaAbp1-D1; assay: as above
Outline: as §1

Binder	SPOT peptide array binding signal intensity
B1	717

target: CaAbp1-D2; assay: as above
Outline: as §1

Binder	SPOT peptide array binding signal intensity
B1	662

target: CaBbc1; assay: as above
Outline: as §1

Binder	SPOT peptide array binding signal intensity
B1	66.5

target: CaBem1-D1; assay: as above
Outline: as §1

Binder	SPOT peptide array binding signal intensity
B1	16

target: CaBzz1-D1; assay: as above
Outline: as §1

Binder	SPOT peptide array binding signal intensity
B1	108

target: CaBzz1-D2; assay: as above
Outline: as §1

Binder	SPOT peptide array binding signal intensity
B1	40.2

target: CaCyk3; assay: as above
Outline: as §1

Binder	SPOT peptide array binding signal intensity
B1	119

target: CaFus1; assay: as above
Outline: as §1

Binder	SPOT peptide array binding signal intensity
B1	876

target: CaHof1; assay: as above
Outline: as §1

Binder	SPOT peptide array binding signal intensity
B1	1.5

target: CaHse1; assay: as above
Outline: as §1

Binder	SPOT peptide array binding signal intensity
B1	36.8

target: CaLsb1; assay: as above
Outline: as §1

Binder	SPOT peptide array binding signal intensity
B1	1.5

target: CaLsb4; assay: as above
Outline: as §1

Binder	SPOT peptide array binding signal intensity
B1	85

target: CaMyo5; assay: as above
Outline: as §1

Binder	SPOT peptide array binding signal intensity
B1	3.5

target: CaNbp2; assay: as above
Outline: as §1

Binder	SPOT peptide array binding signal intensity
B1	450

target: CaRvs167; assay: as above
Outline: as §1

Binder	SPOT peptide array binding signal intensity
B1	19.8

target: CaRvs167-3; assay: as above
Outline: as §1

Binder	SPOT peptide array binding signal intensity
B1	240

target: CaSho1; assay: as above
Outline: as §1

Binder	SPOT peptide array binding signal intensity
B1	605

target: CaSla1-D1-D2; assay: as above
Outline: as §1

Binder	SPOT peptide array binding signal intensity
B1	1

target: CaSla1-D3; assay: as above
Outline: as §1

Binder	SPOT peptide array binding signal intensity
B1	25

target: ScAbp1; assay: as above
Outline: as §1

Binder	SPOT peptide array binding signal intensity
B1	26
